Results taken from PubChem BioAssay AID1159580 (chemical genetic matrix, 2015).
Among all 5,500 compounds or so, about 2,000 (36%) were called active. Roughly 18% stayed inconclusive and do not appear here. Cut-off read from the data, not from the text of the source: active = normalized growth mostly below about 0.91 (no sharp cut-off); inconclusive = no clear call, values can overlap the other calls; inactive = mostly above about 0.92. The list shows a part of the results.

Assay: chemical genetic growth profiling, strain panel (AID 1159580);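 note: tested at 20 µM; growth read once vehicle control cultures reached saturation at 30 °C; 1 = growth at the plate median or of vehicle wells; lower values mean less growth of the strain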
Conditions: growth OD

In the case of `Cc1cccc(CN2CCN(C(c3ccccc3)c3ccc(Cl)cc3)CC2)c1` (stereo not drawn), the normalized growth (S. cerevisiae deletion strains, locus YJR075W, strain HOC1, hits give low values) is reported as 0.794 (active), the normalized growth (S. cerevisiae deletion strains, locus YKL009W, strain mrt4, hits give low values) is reported as 0.971 (inactive) and the normalized growth (S. cerevisiae deletion strains, locus YKL068W, hits give low values) is reported as 0.992 (inactive). The normalized growth (S. cerevisiae deletion strains, locus YKL085W, strain MDH1 (second series), hits give low values) was 0.978 (inactive), the normalized growth (S. cerevisiae deletion strains, locus YKL085W, strain MDH1, hits give low values) was 0.978 (inactive) and the normalized growth (S. cerevisiae deletion strains, locus YKL160W, strain elf1, hits give low values) was 0.75 (active). For the same molecule, the normalized growth (S. cerevisiae deletion strains, locus YKR001C, strain vps1, hits give low values) was 0.47 (active), the normalized growth (S. cerevisiae deletion strains, locus YKR026C, strain gcn3, hits give low values) was 0.969 (inactive) and the normalized growth (S. cerevisiae deletion strains, locus YKR091W, strain srl3, hits give low values) was 0.964 (inactive). The normalized growth (S. cerevisiae deletion strains, locus YLL001W, strain dnm1, hits give low values) was 0.81 (active), the normalized growth (S. cerevisiae deletion strains, locus YLL026W, hits give low values) was 0.8 (active) and the normalized growth (S. cerevisiae deletion strains, locus YLL041C, strain sdh2, hits give low values) was 0.926 (active). The normalized growth (S. cerevisiae deletion strains, locus YLR027C, strain aat2, hits give low values) was 0.744 (active), the normalized growth (S. cerevisiae deletion strains, locus YLR039C, strain RIC1, hits give low values) was 1.31 (inactive) and the normalized growth (S. cerevisiae deletion strains, locus YLR058C, strain SHM2, hits give low values) was 0.766 (active). The normalized growth (S. cerevisiae deletion strains, locus YLR102C, strain apc9, hits give low values) was 0.99 (inactive), the normalized growth (S. cerevisiae deletion strains, locus YLR113W, strain HOG1, hits give low values) was 0.912 (inactive) and the normalized growth (S. cerevisiae deletion strains, locus YLR221C, strain rsa3, hits give low values) was 0.601 (active). For the same molecule, the normalized growth (S. cerevisiae deletion strains, locus YLR258W, strain gsy2, hits give low values) was 0.721 (active), the normalized growth (S. cerevisiae deletion strains, locus YLR262C, strain YPT6 (second series), hits give low values) was 0.905 (inactive) and the normalized growth (S. cerevisiae deletion strains, locus YLR262C, strain YPT6, hits give low values) was 1.06 (inactive). For the same molecule, the normalized growth (S. cerevisiae deletion strains, locus YLR268W, strain sec22, hits give low values) was 0.895 (inactive), the normalized growth (S. cerevisiae deletion strains, locus YLR320W, strain mms22, hits give low values) was 0.713 (active) and the normalized growth (S. cerevisiae deletion strains, locus YLR330W, strain CHS5, hits give low values) was 0.743 (active). The normalized growth (S. cerevisiae deletion strains, locus YLR342W, strain FKS1 (second series), hits give low values) was 0.791 (inactive), the normalized growth (S. cerevisiae deletion strains, locus YLR342W, strain FKS1, hits give low values) was 0.929 (inactive) and the normalized growth (S. cerevisiae deletion strains, locus YLR357W, strain rsc2, hits give low values) was 0.908 (inactive). The normalized growth (S. cerevisiae deletion strains, locus YLR370C, strain arc18, hits give low values) was 0.853 (active), the normalized growth (S. cerevisiae deletion strains, locus YLR371W, strain rom2, hits give low values) was 0.964 (inactive) and the normalized growth (S. cerevisiae deletion strains, locus YLR384C, strain iki3, hits give low values) was 0.992 (inactive). The normalized growth (S. cerevisiae deletion strains, locus YLR418C, strain cdc73, hits give low values) was 0.365 (active), the normalized growth (S. cerevisiae deletion strains, locus YML016C, strain PPZ1, hits give low values) was 0.887 (active) and the normalized growth (S. cerevisiae deletion strains, locus YML032C, strain rad52, hits give low values) was 0.831 (active). The normalized growth (S. cerevisiae deletion strains, locus YML120C, strain ndi1, hits give low values) was 0.616 (active), the normalized growth (S. cerevisiae deletion strains, locus YML124C, strain tub3, hits give low values) was 0.977 (inactive) and the normalized growth (S. cerevisiae deletion strains, locus YMR058W, strain fet3, hits give low values) was 0.873 (active). The normalized growth (S. cerevisiae deletion strains, locus YMR078C, strain ctf18, hits give low values) was 0.986 (inactive), the normalized growth (S. cerevisiae deletion strains, locus YMR125W, strain sto1, hits give low values) was 0.854 (active) and the normalized growth (S. cerevisiae deletion strains, locus YMR129W, hits give low values) was 0.876 (active). For the same molecule, the normalized growth (S. cerevisiae deletion strains, locus YMR205C, strain PFK2, hits give low values) was 0.802 (active), the normalized growth (S. cerevisiae deletion strains, locus YMR223W, strain ubp8, hits give low values) was 0.809 (active) and the normalized growth (S. cerevisiae deletion strains, locus YMR231W, strain pep5, hits give low values) was 0.526 (active). For the same molecule, the normalized growth (S. cerevisiae deletion strains, locus YMR263W, strain SAP30, hits give low values) was 0.754 (active), the normalized growth (S. cerevisiae deletion strains, locus YMR307W, strain GAS1, hits give low values) was 0.611 (inactive) and the normalized growth (S. cerevisiae deletion strains, locus YNL067W, strain RPL9B, hits give low values) was 0.789 (active). For the same molecule, the normalized growth (S. cerevisiae deletion strains, locus YNL071W, strain lat1, hits give low values) was 0.801 (active), the normalized growth (S. cerevisiae deletion strains, locus YNL183C, strain NPR1, hits give low values) was 0.947 (inactive) and the normalized growth (S. cerevisiae deletion strains, locus YNL209W, strain ssb2, hits give low values) was 0.54 (active). The normalized growth (S. cerevisiae deletion strains, locus YNL233W, strain BNI4, hits give low values) was 0.692 (active), the normalized growth (S. cerevisiae deletion strains, locus YNL248C, strain rpa49, hits give low values) was 0.806 (active) and the normalized growth (S. cerevisiae deletion strains, locus YNL250W, strain rad50, hits give low values) was 0.983 (inactive). For the same molecule, the normalized growth (S. cerevisiae deletion strains, locus YNL271C, strain bni1, hits give low values) was 0.988 (inactive), the normalized growth (S. cerevisiae deletion strains, locus YNL298W, strain CLA4, hits give low values) was 0.988 (inactive) and the normalized growth (S. cerevisiae deletion strains, locus YNL307C, strain MCK1, hits give low values) was 0.96 (inactive). The normalized growth (S. cerevisiae deletion strains, locus YNL322C, strain KRE1 (second series), hits give low values) was 0.685 (active), the normalized growth (S. cerevisiae deletion strains, locus YNL322C, strain KRE1, hits give low values) was 0.972 (inactive) and the normalized growth (S. cerevisiae deletion strains, locus YNR049C, strain mso1, hits give low values) was 0.983 (inactive). The normalized growth (S. cerevisiae deletion strains, locus YNR052C, strain pop2, hits give low values) was 0.724 (active), the normalized growth (S. cerevisiae deletion strains, locus YOL012C, strain htz1) was 0.942 (inactive) and the normalized growth (S. cerevisiae deletion strains, locus YOL147C, strain pex11, hits give low values) was 0.913 (active). The normalized growth (S. cerevisiae deletion strains, locus YOR001W, strain rrp6, hits give low values) was 0.802 (active), the normalized growth (S. cerevisiae deletion strains, locus YOR061W, strain CKA2, hits give low values) was 0.916 (inactive) and the normalized growth (S. cerevisiae deletion strains, locus YOR069W, strain VPS5, hits give low values) was 0.955 (inactive). For the same molecule, the normalized growth (S. cerevisiae deletion strains, locus YOR070C, strain gyp1, hits give low values) was 0.735 (active), the normalized growth (S. cerevisiae deletion strains, locus YOR080W, strain dia2, hits give low values) was 0.937 (inactive) and the normalized growth (S. cerevisiae deletion strains, locus YOR083W, strain WHI5, hits give low values) was 0.689 (active). For the same molecule, the normalized growth (S. cerevisiae deletion strains, locus YOR106W, strain vam3, hits give low values) was 0.549 (active), the normalized growth (S. cerevisiae deletion strains, locus YOR136W, strain idh2, hits give low values) was 0.937 (inactive) and the normalized growth (S. cerevisiae deletion strains, locus YOR144C, strain elg1, hits give low values) was 0.973 (inactive). The normalized growth (S. cerevisiae deletion strains, locus YOR184W, strain ser1, hits give low values) was 0.833 (active), the normalized growth (S. cerevisiae deletion strains, locus YOR231W, strain MKK1, hits give low values) was 0.887 (inactive) and the normalized growth (S. cerevisiae deletion strains, locus YOR265W, strain rbl2, hits give low values) was 0.774 (active). For the same molecule, the normalized growth (S. cerevisiae deletion strains, locus YOR270C, strain vph1, hits give low values) was 0.524 (active), the normalized growth (S. cerevisiae deletion strains, locus YOR290C, strain snf2, hits give low values) was 0.764 (active) and the normalized growth (S. cerevisiae deletion strains, locus YOR316C, strain cot1, hits give low values) was 0.98 (inactive). The normalized growth (S. cerevisiae deletion strains, locus YPL051W, strain arl3, hits give low values) was 0.496 (active), the normalized growth (S. cerevisiae deletion strains, locus YPL055C, strain LGE1, hits give low values) was 0.439 (active) and the normalized growth (S. cerevisiae deletion strains, locus YPL078C, strain atp4, hits give low values) was 0.887 (active). For the same molecule, the normalized growth (S. cerevisiae deletion strains, locus YPL106C, strain sse1, hits give low values) was 0.828 (active), the normalized growth (S. cerevisiae deletion strains, locus YPL240C, strain hsp82, hits give low values) was 0.808 (active) and the normalized growth (S. cerevisiae deletion strains, locus YPL241C, strain CIN2, hits give low values) was 0.956 (inactive). The normalized growth (S. cerevisiae deletion strains, locus YPL256C, strain CLN2, hits give low values) was 0.94 (inactive), the normalized growth (S. cerevisiae deletion strains, locus YPR119W, strain clb2, hits give low values) was 0.996 (inactive) and the normalized growth (S. cerevisiae deletion strains, locus YPR141C, strain kar3, hits give low values) was 0.989 (inactive). For the same molecule, the normalized growth (S. cerevisiae deletion strains, locus YPR163C, strain tif3, hits give low values) was 0.721 (active), the normalized growth (S. cerevisiae deletion strains, locus YPR167C, strain met16, hits give low values) was 0.884 (active) and the normalized growth (S. cerevisiae deletion strains, strain wtn01, hits give low values) was 0.761 (active). For the same molecule, the normalized growth (S. cerevisiae strains, strain wild type, hits give low values) was 0.812 (active).
